Measurements taken from PubChem BioAssay (NCATS).
Results filed as inconclusive are left out. Where a call stands in place of a potency, no number is given. Active and inactive are the calls of the source. Unless noted, calls follow the shape of the dose curve; as a rule, active = well fitted curve in the direction sought with a large enough effect; inconclusive = small, poorly fitted or top-dose-only effect, or another doubt; inactive = no such curve, though single readings can be large; an effect the other way counts as inactive or inconclusive.

What was measured:
[1] = target: Thioredoxin reductase 1, cytoplasmic (Rattus norvegicus) (UniProt O89049); test: qHTS Assay for Inhibitors of Mammalian Selenoprotein Thioredoxin Reductase 1 (TrxR1) (AID 488773); details: Potency: inhibition;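 also: drop in NADPH fluorescence over an 8 min run after selenite addition; series mostly up to about 57 µM; nearly all actives have a fitted effect of over 40% in size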
Outline: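 Inhibition is scored from the loss of NADPH fluorescence between first and last reads of an 8-min kinetic run. Selenite (400 uM) was the substrate, added after 15 min compound preincubation at room temperature.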

[2] = target: Flap endonuclease 1 (Homo sapiens) (UniProt P39748); test: qHTS Validation Assay for the Inhibitors of Human Flap endonuclease 1 (FEN1) (AID 488816)
Outline: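 Enzyme reagent 10 nM; cpds pinned; 15 min RT preinc.; substrate 50 nM final; reads t=0 and 15 min; no-enzyme buffer wells as neg. control; normalized data, 4-parameter Hill fit.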

[3] = target: M-phase phosphoprotein 8 (Homo sapiens) (UniProt Q99549); test: qHTS Validation Assay for Inhibitors for MPP8 Chromodomain Interactions with Methylated Histone Tails (AID 488949);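 also: AlphaScreen signal from MPP8 chromodomain bound to biotinylated H3K9me3 peptide; top concentration of the series differs between compounds; nearly all actives have a fitted effect of over 55% in size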
Outline: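 AlphaScreen proximity signal from streptavidin donor and Ni-chelate acceptor beads (10 ug/mL each) reported binding of MPP8 to trimethyl-K9 H3(1-18) peptide, both at 50 nM. The complex formed 30 min before a 30 min compound exposure at room temperature, in PBS pH 7.4.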

[4] = target: Chromobox protein homolog 1 (Homo sapiens) (UniProt P83916); test: qHTS Validation Assay for Inhibitors of HP1-beta Chromodomain Interactions with Methylated Histone Tails (AID 488953);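 also: loss of AlphaScreen luminescence from HP1-beta binding biotinylated H3K9me3 peptide; series mostly up to about 110 µM; nearly all actives have a fitted effect of over 50% in size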
Outline: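 Disruption of preformed HP1-beta:H3K9me3 peptide complexes (both 50 nM, PBS pH 7.4 with 0.01% Tween-20) is measured by AlphaScreen after 30 min compound exposure at room temperature, using streptavidin donor and nickel chelate acceptor beads at 10 ug/mL final.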

[5] = target: Methanococcus maripaludis chaperonin (MmCpn) (UniProt Q6LX38); test: High-Throughput Screening for Modulators of Cytosolic Chaperonin Activity: MmCpn Primary Screen (AID 488978);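 also: 50 nM MmCpn enzyme hydrolysing 30 µM ATP at 37 °C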
Outline: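 ATPase activity of 50 nM MmCpn was assayed with 30 uM ATP, 10 minutes at 37C, after a 5 min compound preincubation at room temperature. ADP production was read as HTRF emission at 590 and 665 nm.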

[6] = target: Transient receptor potential cation channel subfamily V member 1 (Homo sapiens) (UniProt Q8NER1); test: HTS Assay for Compounds that Act as Enhancers of the Vanilloid Receptor 1 (AID 488979)
Outline: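 TRPV1 cells loaded with Fluo-8 calcium dye; compound added and Ca2+ signal (ex 480/em 520 nm) followed 3 min, then capsaicin at EC20 added and read 2 more min to detect enhancement.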

[7] = target: Thyrotropin receptor (Homo sapiens) (UniProt P16473); test: qHTS Assay for Antagonists of the Thyroid Stimulating Hormone Receptor (AID 488980); also: series mostly up to about 58 µM
Outline: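 Inhibition of cAMP raised by EC80 TSH (4 nM final) was read by HTRF, with lysate cAMP competing against cAMP-d2 for cryptate antibody after 30 min at room temperature. The cells were transfected HEK293 held in phosphodiesterase inhibitor RO 20-1724 at 70 uM.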

[8] = target: D(1A) dopamine receptor (Homo sapiens) (UniProt P21728); test: HTS Assay for Allosteric Agonists of the Human D1 Dopamine Receptor: Primary Screen for Agonists (AID 488981)
Outline: (§1)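 Tetracycline-induced HEK293 Trex D1 cells with forced coupling to calcium, loaded with no-wash calcium dye; kinetic fluorescence read 180 s after compound addition for agonism, then a further 180 s after an EC20 dopamine challenge for potentiation.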

[9] = target: D(1A) dopamine receptor (Homo sapiens) (UniProt P21728); test: HTS Assay for Allosteric Agonists of the Human D1 Dopamine Receptor: Primary Screen for Potentiators (AID 488982)
Outline: as §1

[10] = target: D(1A) dopamine receptor (Homo sapiens) (UniProt P21728); test: HTS Assay for Allosteric Agonists of the Human D1 Dopamine Receptor: Primary Screen for Antagonists (AID 488983);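 also: calcium flux response to an EC80 dopamine challenge measured with no-wash dye; nearly all actives have a fitted effect of over 65% in size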
Outline: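 Kinetic fluorescence at 1 cycle/sec tracked intracellular calcium in force-coupled, tetracycline-inducible HEK293 T-REx D1 cells. Loss of response to an EC80 dopamine dose, given 180 s after compound, marked antagonists.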

[11] = Validation screen for small molecules that induce genotoxicity in human embryonic kidney (HEK293T) cells expressing luciferase-tagged ELG1 (AID 493106)
Outline: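 Cells were dispensed at 2,000 per well, then 23 nL compound or DMSO was pinned in. After 16 hr at 37 °C and 5% CO2, ONE-Glo reagent was added. Luciferase activity was measured following 30 min at room temperature.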

[12] = target: ATPase family AAA domain-containing protein 5 (Homo sapiens) (UniProt Q96QE3); test: Validation screen for small molecules that inhibit ELG1-dependent DNA repair in human embryonic kidney (HEK293T) cells expressing luciferase-tagged ELG1 (AID 493107);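 also: cells co-treated with the DNA-damaging agent 5-fluorouridine alongside compound; series mostly up to about 46 µM; inhibitors lower the ELG1-luciferase luminescence signal; nearly all actives have a fitted effect of over 70% in size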
Outline: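 Cells are dispensed in 1536-well format, then 5-fluorouridine and compound are pinned in. After a 16 hr incubation at 37 °C and 5% CO2, ONE-Glo is added and luciferase measured on a CCD imager.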

[13] = Nrf2 qHTS screen for inhibitors: Validation (AID 493153; active = well fitted inhibition curve with a large enough effect in the main read-out, with a control signal flat, not every such curve was filed as active); details: Potency: luciferase luminescence; viability change: measured here: cytotoxicity max response
Outline: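 A549 ARE_Fluc, 5% FBS OPTI-MEM; cpd titration, 18-24 h, 37°C/5% CO2. Read 1: CellTiter-Fluor (Ex 405/Em 525), cytotox. Read 2: luciferase lum, Nrf2 activity.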

[14] = qHTS for Inhibitors of Cell Surface uPA Generation: Validation Assay (AID 493164);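 also: RAW 264.7 macrophage cells exposed to compound for 18 h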
Outline: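 ATP-Lite luminescence read-out: ATP remains high when uPA activity-dependent LF translocation into the cytoplasm is blocked. RAW 264.7 cells, 18 h compound exposure at 37 C; 7-point titration, 2.45 nM to 38.3 uM final.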

[15] = target: Galactokinase (Homo sapiens) (UniProt P51570); test: qHTS Validation Assay for Inhibitors of Human Galactokinase (GALK) (AID 493189)
Outline: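 Inhibition was measured as remaining ATP, detected by luciferase luminescence after a 1 h room-temperature reaction. Final conditions: 5 nM GALK, 100 uM galactose, 35 uM ATP, pH 8.0 HEPES buffer.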

[16] = Validation screen for small molecules that induce DNA re-replication in SW480 colon adenocarcinoma cells (AID 504364)
Outline: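 Image-based qHTS: compounds were incubated with SW480 cells for 48 hr, nuclei stained with Hoechst, and per-nucleus fluorescence intensity scanned to flag cells with excess DNA content.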

[17] = target: Peptidyl-prolyl cis-trans isomerase NIMA-interacting 1 (Homo sapiens) (UniProt Q13526); test: qHTS Validation Assay to Find Inhibitors of Pin1 (AID 504536; active = well fitted inhibition curve with a large enough effect in the polarisation, with a control signal flat, not every such curve was filed as active; the % refers to the polarisation)
Outline: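 Fluorescence polarization competition: compounds (titration) displace HiFluor-488-labeled Pin1-1b peptide from Pin1 (0.3 uM final) in pH 7.5 HEPES buffer with DTT, 10 min at room temperature; %Activity normalized to no-enzyme wells, curves fitted.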

[18] = target: Phosphoglycerate kinase, glycosomal (Trypanosoma brucei brucei) (UniProt P07378); test: qHTS Validation Assay to Find Inhibitors of Phosphoglycerate Kinase (AID 504547)
Outline: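 Compounds are pinned into the substrate/PGK mixture, and GAPDH (100nM final) is added to start the reaction by producing 1,3-BPG. After 60 minutes at room temperature, Kinase-Glo Plus is added and luminescence is measured 10 minutes later.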

[19] = target: ATP-dependent 6-phosphofructokinase (Trypanosoma brucei brucei) (UniProt O15648); test: qHTS Assay to Find Inhibitors of T. brucei phosphofructokinase: hit validation (AID 492961);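 also: luminescence reports ADP formed as PFK phosphorylates fructose-6-phosphate with ATP; series mostly up to about 51 µM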
Outline: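 Inhibition of parasite PFK is measured as reduced ADP formation, quantified via luciferase after ATP depletion. Assay used 0.1 mM ATP, 0.5 mM F6P, 1.25 nM enzyme, 45 min incubation.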

[20] = target: Thyrotropin-releasing hormone receptor (Homo sapiens) (UniProt P34981); test: qHTS for Small Molecule Agonists and Allosteric Enhancers of Human TRH Receptor: Validation Screen for Agonists (AID 493127;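 active = calcium activation more than 3 SD above the typical response in the agonist read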;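 also: intracellular calcium rise by fluo-8 fluorescence before TRH EC20 addition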); details: TRH receptor agonist cell assay; at 2 µM; stronger effect = higher value
Outline: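 Compounds are added by online pintool to dye-loaded TRHR cells while fluorescence is recorded every second. A rise in calcium signal during the agonist read marks activation; a later 10 nM TRH addition (EC20) serves the separate enhancer mode.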

Galactokinase (Homo sapiens), sequence (P51570 whole entry, looked up): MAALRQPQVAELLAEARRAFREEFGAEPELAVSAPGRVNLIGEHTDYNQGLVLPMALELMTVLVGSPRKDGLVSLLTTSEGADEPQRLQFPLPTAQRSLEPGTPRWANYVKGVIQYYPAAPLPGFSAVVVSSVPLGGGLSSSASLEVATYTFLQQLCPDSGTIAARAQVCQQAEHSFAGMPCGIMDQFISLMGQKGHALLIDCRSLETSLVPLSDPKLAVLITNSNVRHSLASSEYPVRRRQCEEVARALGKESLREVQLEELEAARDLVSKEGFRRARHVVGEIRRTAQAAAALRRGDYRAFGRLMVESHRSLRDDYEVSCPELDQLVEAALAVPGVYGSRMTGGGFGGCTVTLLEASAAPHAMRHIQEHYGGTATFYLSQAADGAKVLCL
D(1A) dopamine receptor (Homo sapiens), sequence (P21728 whole entry, looked up): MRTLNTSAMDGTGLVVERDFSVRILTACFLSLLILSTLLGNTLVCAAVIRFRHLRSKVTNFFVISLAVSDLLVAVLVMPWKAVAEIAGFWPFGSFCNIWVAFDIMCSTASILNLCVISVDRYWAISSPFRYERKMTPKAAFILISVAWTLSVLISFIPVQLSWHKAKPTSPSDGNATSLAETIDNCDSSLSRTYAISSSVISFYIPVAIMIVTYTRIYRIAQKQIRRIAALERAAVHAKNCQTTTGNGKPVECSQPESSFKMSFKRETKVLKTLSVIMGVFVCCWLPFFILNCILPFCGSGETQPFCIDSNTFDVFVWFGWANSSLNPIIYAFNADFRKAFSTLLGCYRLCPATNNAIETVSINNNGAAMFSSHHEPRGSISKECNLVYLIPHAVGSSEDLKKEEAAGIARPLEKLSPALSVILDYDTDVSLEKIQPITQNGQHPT
Chromobox protein homolog 1 (Homo sapiens), sequence (P83916 whole entry, looked up): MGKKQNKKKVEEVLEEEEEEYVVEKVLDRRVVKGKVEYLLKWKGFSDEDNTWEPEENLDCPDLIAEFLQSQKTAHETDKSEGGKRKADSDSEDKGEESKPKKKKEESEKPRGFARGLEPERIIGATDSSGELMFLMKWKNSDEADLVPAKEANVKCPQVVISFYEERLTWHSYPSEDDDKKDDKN
Thioredoxin reductase 1, cytoplasmic (Rattus norvegicus), sequence (O89049 whole entry, looked up): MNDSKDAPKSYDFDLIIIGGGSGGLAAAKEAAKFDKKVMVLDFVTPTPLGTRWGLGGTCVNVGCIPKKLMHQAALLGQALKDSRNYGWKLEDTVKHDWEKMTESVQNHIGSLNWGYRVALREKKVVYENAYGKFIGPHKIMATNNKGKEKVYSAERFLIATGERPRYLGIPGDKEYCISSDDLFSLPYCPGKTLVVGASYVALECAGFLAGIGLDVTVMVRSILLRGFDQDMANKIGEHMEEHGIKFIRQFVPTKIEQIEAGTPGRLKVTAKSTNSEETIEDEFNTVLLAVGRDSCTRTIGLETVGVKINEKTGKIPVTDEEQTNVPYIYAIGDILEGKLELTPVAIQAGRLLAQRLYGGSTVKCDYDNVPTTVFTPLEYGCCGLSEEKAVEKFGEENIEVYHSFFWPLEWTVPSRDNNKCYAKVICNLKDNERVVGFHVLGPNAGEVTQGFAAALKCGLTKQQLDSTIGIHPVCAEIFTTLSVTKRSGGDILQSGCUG
Phosphoglycerate kinase, glycosomal (Trypanosoma brucei brucei), sequence (P07378 whole entry, looked up): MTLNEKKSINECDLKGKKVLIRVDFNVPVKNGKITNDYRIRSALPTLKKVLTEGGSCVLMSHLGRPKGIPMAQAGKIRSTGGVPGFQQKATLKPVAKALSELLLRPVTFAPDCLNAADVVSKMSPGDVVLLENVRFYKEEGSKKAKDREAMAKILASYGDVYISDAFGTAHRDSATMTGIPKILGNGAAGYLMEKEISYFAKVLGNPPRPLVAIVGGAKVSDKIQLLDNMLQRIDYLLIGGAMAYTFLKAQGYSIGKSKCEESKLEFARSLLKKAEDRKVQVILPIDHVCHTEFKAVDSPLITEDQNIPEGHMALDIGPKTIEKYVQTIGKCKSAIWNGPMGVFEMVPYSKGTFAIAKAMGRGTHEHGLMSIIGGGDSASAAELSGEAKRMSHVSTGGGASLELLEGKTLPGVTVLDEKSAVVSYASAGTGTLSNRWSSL
M-phase phosphoprotein 8 (Homo sapiens), sequence (Q99549 whole entry, looked up): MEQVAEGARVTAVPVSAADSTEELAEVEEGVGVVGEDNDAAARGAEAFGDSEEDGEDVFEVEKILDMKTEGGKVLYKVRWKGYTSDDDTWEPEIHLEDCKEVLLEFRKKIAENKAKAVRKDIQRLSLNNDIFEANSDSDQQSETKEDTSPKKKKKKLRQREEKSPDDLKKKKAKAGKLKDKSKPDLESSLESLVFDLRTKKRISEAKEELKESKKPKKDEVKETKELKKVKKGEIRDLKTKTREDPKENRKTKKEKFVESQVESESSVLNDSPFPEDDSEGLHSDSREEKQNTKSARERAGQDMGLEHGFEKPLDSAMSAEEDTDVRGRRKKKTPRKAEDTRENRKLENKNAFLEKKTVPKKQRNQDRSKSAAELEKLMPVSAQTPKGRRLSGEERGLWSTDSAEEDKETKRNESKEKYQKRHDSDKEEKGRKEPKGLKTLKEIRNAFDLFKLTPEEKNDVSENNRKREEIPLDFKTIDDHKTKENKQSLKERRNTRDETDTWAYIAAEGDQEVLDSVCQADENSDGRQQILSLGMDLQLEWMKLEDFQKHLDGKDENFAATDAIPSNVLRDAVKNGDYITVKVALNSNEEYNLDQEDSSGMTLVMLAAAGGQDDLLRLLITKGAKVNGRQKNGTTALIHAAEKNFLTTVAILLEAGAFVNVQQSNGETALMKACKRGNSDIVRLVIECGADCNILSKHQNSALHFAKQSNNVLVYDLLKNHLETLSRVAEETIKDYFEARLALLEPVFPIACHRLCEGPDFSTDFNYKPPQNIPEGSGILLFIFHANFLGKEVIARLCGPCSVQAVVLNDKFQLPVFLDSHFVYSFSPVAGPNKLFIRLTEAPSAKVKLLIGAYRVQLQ
Flap endonuclease 1 (Homo sapiens), sequence (P39748 whole entry, looked up): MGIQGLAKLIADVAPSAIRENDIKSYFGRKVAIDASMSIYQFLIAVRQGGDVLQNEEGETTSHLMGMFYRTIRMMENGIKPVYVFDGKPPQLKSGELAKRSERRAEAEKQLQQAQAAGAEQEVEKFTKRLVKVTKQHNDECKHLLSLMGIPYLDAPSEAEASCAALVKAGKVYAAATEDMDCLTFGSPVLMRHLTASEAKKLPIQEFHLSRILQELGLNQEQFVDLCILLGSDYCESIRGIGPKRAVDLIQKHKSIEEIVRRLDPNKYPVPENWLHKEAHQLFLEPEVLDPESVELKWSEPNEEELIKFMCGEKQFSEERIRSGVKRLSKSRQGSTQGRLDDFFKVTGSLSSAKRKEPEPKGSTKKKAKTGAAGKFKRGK
Peptidyl-prolyl cis-trans isomerase NIMA-interacting 1 (Homo sapiens), sequence (Q13526 whole entry, looked up): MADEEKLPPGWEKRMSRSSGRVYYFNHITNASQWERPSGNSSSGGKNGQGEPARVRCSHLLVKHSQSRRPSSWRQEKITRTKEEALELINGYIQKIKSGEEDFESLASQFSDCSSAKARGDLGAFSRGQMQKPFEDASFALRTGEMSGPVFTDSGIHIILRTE
Transient receptor potential cation channel subfamily V member 1 (Homo sapiens), sequence (Q8NER1 whole entry, looked up): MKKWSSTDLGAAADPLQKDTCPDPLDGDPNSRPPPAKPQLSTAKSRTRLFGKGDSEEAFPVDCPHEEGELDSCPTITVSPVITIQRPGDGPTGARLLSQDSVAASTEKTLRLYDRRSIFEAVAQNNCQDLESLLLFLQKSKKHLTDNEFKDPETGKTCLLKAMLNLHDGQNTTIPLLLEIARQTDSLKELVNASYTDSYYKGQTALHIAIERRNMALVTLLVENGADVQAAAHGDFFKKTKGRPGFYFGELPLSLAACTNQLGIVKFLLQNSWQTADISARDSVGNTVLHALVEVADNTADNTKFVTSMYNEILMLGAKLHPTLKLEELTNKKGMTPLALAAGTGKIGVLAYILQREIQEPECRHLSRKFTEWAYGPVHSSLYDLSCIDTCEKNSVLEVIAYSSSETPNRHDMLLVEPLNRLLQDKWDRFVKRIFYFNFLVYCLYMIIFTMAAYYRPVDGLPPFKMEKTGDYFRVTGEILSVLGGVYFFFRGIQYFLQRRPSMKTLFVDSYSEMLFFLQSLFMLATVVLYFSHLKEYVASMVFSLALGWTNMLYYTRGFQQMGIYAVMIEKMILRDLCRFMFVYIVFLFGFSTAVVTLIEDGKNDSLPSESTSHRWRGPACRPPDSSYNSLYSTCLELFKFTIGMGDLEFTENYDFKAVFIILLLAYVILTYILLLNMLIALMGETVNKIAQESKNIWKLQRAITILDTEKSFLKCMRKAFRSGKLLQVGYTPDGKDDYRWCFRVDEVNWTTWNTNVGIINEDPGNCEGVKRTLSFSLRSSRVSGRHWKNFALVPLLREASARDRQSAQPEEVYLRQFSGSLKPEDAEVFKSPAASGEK
ATP-dependent 6-phosphofructokinase (Trypanosoma brucei brucei), sequence (O15648 whole entry, looked up): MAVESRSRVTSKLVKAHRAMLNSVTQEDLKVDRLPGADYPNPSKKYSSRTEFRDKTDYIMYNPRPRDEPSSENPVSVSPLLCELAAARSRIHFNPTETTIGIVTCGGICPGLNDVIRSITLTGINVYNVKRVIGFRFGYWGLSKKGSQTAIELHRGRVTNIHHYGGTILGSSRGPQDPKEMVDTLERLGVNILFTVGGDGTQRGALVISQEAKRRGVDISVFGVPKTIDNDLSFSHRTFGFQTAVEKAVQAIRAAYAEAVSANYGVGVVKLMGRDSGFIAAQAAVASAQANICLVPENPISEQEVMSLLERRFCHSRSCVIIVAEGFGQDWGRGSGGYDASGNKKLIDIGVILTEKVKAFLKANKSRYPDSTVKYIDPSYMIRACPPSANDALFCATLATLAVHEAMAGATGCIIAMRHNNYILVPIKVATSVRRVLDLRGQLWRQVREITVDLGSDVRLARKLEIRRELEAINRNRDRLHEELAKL

CCN(Cc1ccncc1)C(=O)C(CO)c1ccccc1 (configuration not stated)
Potency [1]: inactive
Potency [2]: inactive
Potency [3]: inactive
Potency [4]: inactive
outcome [5]: inactive
outcome [6]: inactive
outcome [7]: inactive
Potency [8]: inactive
Potency [9]: inactive
Potency [10]: inactive
Potency [11]: inactive
Potency [12]: inactive
Potency [13]: inactive
viability change [13]: -1.19%
outcome [14]: inactive
outcome [15]: inactive
outcome [16]: inactive
outcome [17]: inactive
outcome [18]: inactive

O=c1[nH]c(=O)n([C@H]2C[C@H](O)[C@@H](CO)O2)cc1Br
Potency [1]: inactive
Potency [2]: inactive
Potency [3]: inactive
Potency [4]: inactive
outcome [5]: inactive
outcome [6]: inactive
outcome [7]: inactive
Potency [8]: inactive
Potency [9]: inactive
Potency [10]: inactive
outcome [19]: inactive
Potency [12]: inactive
Potency [13]: inactive
viability change [13]: 1.73%
outcome [14]: inactive
outcome [16]: inactive
outcome [17]: inactive
outcome [18]: inactive

CNC1(C)C2CCC(C2)C1(C)C (configuration not stated)
Potency [1]: inactive
Potency [2]: inactive
Potency [3]: inactive
Potency [4]: inactive
outcome [5]: inactive
outcome [6]: inactive
outcome [7]: inactive
Potency [8]: inactive
Potency [9]: inactive
Potency [10]: inactive
Potency [11]: inactive
Potency [13]: inactive
viability change [13]: 3.39%
outcome [14]: inactive
outcome [15]: inactive
outcome [16]: inactive
outcome [17]: inactive
outcome [18]: inactive

C#CCN(C)CCCOc1ccc(Cl)cc1Cl
Potency [1]: inactive
Potency [2]: inactive
Potency [3]: inactive
Potency [4]: inactive
outcome [5]: inactive
outcome [6]: inactive
Potency [8]: inactive
Potency [10]: inactive
outcome [19]: inactive
Potency [13]: inactive
viability change [13]: -1.92%
outcome [14]: inactive
outcome [18]: inactive

CCN(CC)CCNC(=O)c1cc(S(C)(=O)=O)ccc1OC
Potency [1]: inactive
Potency [2]: inactive
Potency [3]: inactive
Potency [4]: inactive
outcome [5]: inactive
outcome [7]: inactive
Potency [8]: inactive
Potency [9]: inactive
Potency [10]: inactive
outcome [19]: inactive
Potency [12]: inactive
Potency [13]: inactive
viability change [13]: 10.1%
outcome [14]: inactive
outcome [16]: inactive
outcome [17]: inactive
outcome [18]: inactive

COc1ccc(CCN(C)CCCC(C#N)(c2cc(OC)c(OC)c(OC)c2)C(C)C)cc1OC (configuration not stated)
Potency [1]: inactive
Potency [2]: inactive
Potency [3]: inactive
Potency [4]: inactive
outcome [5]: inactive
outcome [6]: inactive
outcome [7]: inactive
Potency [8]: inactive
Potency [9]: inactive
Potency [10]: inactive
Potency [11]: inactive
Potency [12]: inactive
Potency [13]: inactive
viability change [13]: -13.6%
outcome [14]: inactive
outcome [16]: inactive
outcome [17]: inactive
outcome [18]: inactive

CN(C)CCN(Cc1cccs1)c1ccccn1
Potency [1]: inactive
Potency [2]: inactive
Potency [3]: inactive
Potency [4]: inactive
outcome [5]: inactive
outcome [7]: inactive
Potency [8]: inactive
Potency [9]: inactive
Potency [10]: inactive
Potency [11]: inactive
Potency [13]: inactive
viability change [13]: -0.0804%
outcome [14]: inactive
outcome [15]: inactive
outcome [16]: inactive
outcome [17]: inactive
outcome [18]: inactive

NS(=O)(=O)c1cc2c(cc1Cl)NC(C1CC3C=CC1C3)NS2(=O)=O (configuration not stated)
Potency [1]: inactive
Potency [2]: inactive
Potency [3]: inactive
Potency [4]: inactive
outcome [5]: inactive
outcome [6]: inactive
Potency [8]: inactive
Potency [10]: inactive
Potency [11]: inactive
Potency [12]: inactive
activation [20]: -0.25% (inactive)
Potency [13]: inactive
viability change [13]: 12.8%
outcome [14]: inactive
outcome [15]: inactive
outcome [16]: inactive
outcome [18]: inactive
